# This is a sample that favours compounds with a hit; in the whole collection about 3.2% have one here.
# GLP1R ag – qHTS of GLP-1 Receptor Agonists. HEK293 GLP-1R CRE-luciferase, luminescence, 4-6 h; cells express a hypersensitive GLP-1R form. 380,000 compounds, 0.007% hits. Glucagon-like peptide 1 receptor (Homo sapiens), P43220. Potency, µM (doses to about 45.6 µM), inactives show top-dose activation, actives largely listed as activators; note: % of control where 0% means no effect
# Target sequence (P43220 whole entry, looked up): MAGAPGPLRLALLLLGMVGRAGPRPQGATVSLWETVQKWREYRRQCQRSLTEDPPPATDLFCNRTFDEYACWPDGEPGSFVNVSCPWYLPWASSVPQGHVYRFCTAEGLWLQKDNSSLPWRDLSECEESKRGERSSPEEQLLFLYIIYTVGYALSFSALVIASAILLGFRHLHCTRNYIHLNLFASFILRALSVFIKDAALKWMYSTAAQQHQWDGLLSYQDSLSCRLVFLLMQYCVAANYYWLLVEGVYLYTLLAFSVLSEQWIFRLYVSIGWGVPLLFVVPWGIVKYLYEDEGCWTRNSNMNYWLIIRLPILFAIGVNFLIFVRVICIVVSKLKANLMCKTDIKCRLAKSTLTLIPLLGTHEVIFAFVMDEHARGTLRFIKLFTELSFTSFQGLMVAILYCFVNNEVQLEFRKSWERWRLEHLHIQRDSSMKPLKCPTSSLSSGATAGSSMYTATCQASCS
# HEK293 tox – qHTS of GLP-1 Receptor Inverse Agonists: Cytotox Screen. HEK293 cAMP-luciferase reporter cells, luminescence, 24 h. Potency, µM (highest dose often 38.3 µM), inactives show top-dose activity change, negative = inhibition, usual class: inhibitors. 410,000 compounds, 0.13% hits. AID 624418, 2012;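 note: loss of luciferase light is scored as toxicity; % is set by controls: 0 for no effect and ±100 for the full control effect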
#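 A 23 nL compound transfer followed 12 hours of cell culture at 37 deg C; exposure then lasted 24 hr. Luciferase assay detection reagent was dispensed and plates read for luminescence after a 12 min room-temperature wait.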
# GLP1R inv ag – qHTS of GLP-1 Receptor Inverse Agonists (Inhibition Mode); Potency, µM (titrated, usually from 38.3 µM), for inactives: top-dose activity change, negative = inhibition, hits mostly inhibitors; HEK293 GLP-1R CRE-luciferase, luminescence, 24 h; GLP-1R form is constitutively active; 410,000 compounds, 1.6% hits; AID 624417, 2012; Glucagon-like peptide 1 receptor (Homo sapiens), P43220; note: % is set by controls: 0 for no effect and ±100 for the full control effect; nearly all actives have a fitted effect of over 55% in size
#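 HEK293 cells stably co-expressing constitutively active GLP-1R and a cAMP-responsive luciferase reporter were seeded in DMEM with 10% Nu serum, given compounds after 12 h, and incubated 24 h at 37 deg C. Luminescence was then read.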
# ClpP mod – qHTS Assay for Activators of ClpP; ATP-dependent Clp protease proteolytic subunit (Bacillus subtilis (strain 168)), P80244; purified B. subtilis ClpP, FRET peptide cleavage, 20 min; Potency, µM (titrated, usually from 57.5 µM), for inactives: at the highest dose activity change, negative = active; 340,000 compounds, 1.9% hits; AID 651965, 2013; active = well fitted falling curve with a large enough effect; inconclusive = small, poorly fitted or top-dose-only effect; inactive = no such curve, though single readings can be large or run the other way; note: the source files actives as falling curves though it sought activators and does not explain the sign; nearly all actives have a fitted effect of over 65% in size
#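 Buffer: 100 mM Tris/HCl pH8, 100 mM KCl, 0.05% low protease BSA, 2.5% glycerol, 0.01% Tween-20. ClpP 10 microg/mL final; 20 min RT; delta FRET normalized to ADEP and DMSO controls.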
# The depositor's hits bear a star; u = inconclusive; x = not tested or not shown; ! = not active in a repeat; [ ] = remark or other dose. Unless noted, calls come from the whole dose curve; as a rule, active = well fitted curve in the direction sought with a large enough effect; inconclusive = small, poorly fitted or top-dose-only effect, or another doubt; inactive = no such curve, though single readings can be large; an effect the other way counts as inactive or inconclusive. Potency is the fitted concentration of half-maximal effect.
SMILES,GLP1R ag,HEK293 tox,GLP1R inv ag,ClpP mod
Cc1ccc(Cl)cc1NC(=O)COC(=O)CCN1C(=O)C2CC=CCC2C1=O (centres undefined),5%,8%,0%,25µM*
CC(C)C[C@@H](CN1CCC[C@@H]1CN1C(=S)NC[C@@H]1Cc1ccccc1)N1C[C@H](Cc2ccc(O)cc2)N(CC2CCCCC2)C1=S,0%,1%,29%,3%
CCCCCCc1c(O)c2ccccc2[nH]c1=O,-6%,2%,19%,25µM*
Cc1nn(-c2ccccn2)c2c1C(c1ccsc1)C1=C(CCCC1=O)N2 (centres undefined),19%,8%,9%,25µM*
Nc1ccccc1C(=O)NCc1ccccc1,-4%,-14%,1%,28µM*
Cc1ccccc1NC(=O)c1sc2nc3c(cc2c1N)CCCC3,x,-12%,u,u
COc1cc(-c2nc3ccccn3c2NCC2CCCO2)ccc1O (centres undefined),-5%,28%,0%,25µM*
CCCn1c2c(c(O)c(C(=O)Nc3ccc(OC)cc3)c1=O)CCCC2,-1%,5%,4%,28µM*
CCN(CC)CCCNC(=O)c1c(C)oc2ncnc(N3CCOCC3)c12,x,2%,5%,0%
CC[N+]1(C)CCC(O)(/C=C/c2ccccc2)C(C(=O)/C=C/c2ccccc2)C1 (centres undefined),-15%,u,10µM*,2%
Cc1cc(CN2CCCC(CO)(Cc3cccc(Cl)c3)C2)n[nH]1 (centres undefined),6%,0%,u,x
Clc1ccccc1NN=Cc1ccccn1,5%,-16%,4µM*,-4%
Cc1ccc(OCc2nnc(-c3ccccc3)o2)cc1,x,-3%,5%,0%
CCC1CCCCN1CCCNC(=O)c1ccc2c(c1)N(Cc1cccc(Cl)c1)C(=O)c1ccccc1S2(=O)=O (centres undefined),x,u,u,-3%
COc1cc2c(NC3CCN(C(C)C)CC3)nc(N3CCCN(C)CC3)nc2cc1OCCCN1CCCC1,x,x,x,4%
O=Cc1ccc(CS)cc1,x,x,x,-4%
Cc1ccc2[nH]c(C(=O)O)c(NC(=O)CN3CCN(c4cccc(C)c4C)CC3)c2c1,5%,-18%,10µM*,-8%
CCN(CC)CCNC(=O)c1cc2c(=O)[nH]c3ccc(C)cc3c2s1,1%,24%,7%,u
CCCCCn1c(=O)[nH]c2cc(C(=O)NCCN(CC)CC)ccc2c1=O,0%,-7%,u,25µM*
COc1ccc(OC)c(NC(=O)CC2SC(=Nc3ccc(F)cc3)N(CCC3=CCCCC3)C2=O)c1 (centres undefined),10%,-8%,4.5µM*,-1%
COc1cccc(CC(=O)Nc2ccc3nc(N4CCC(C)CC4)cc(C)c3c2)c1,0%,-2%,u,4%
CN1CCCC(CC2c3ccccc3Sc3ccccc32)C1 (centres undefined),-8%,-22%,u,1%
O=S(=O)(c1ccc(Cl)cc1)N1CCN(c2nc(-c3cccs3)nc3ccccc23)CC1,-4%,-6%,10%,20µM*!
C/C(CC(=O)Nc1ccc(N(C)C)cc1)=N\NC(=O)c1ccc([N+](=O)[O-])cc1Cl,-14%,22%[0.307 µM],20%[0.307 µM],25µM*
CCOC(=O)N1CCN(C(=S)Nc2ccc3nc(N4CCN(CC)CC4)cc(C)c3c2)CC1,2%,u,-14%,16µM*
SMILES,GLP1R ag,HEK293 tox,GLP1R inv ag,ClpP mod
Cc1ccc2c(c1)[C@H]1[C@H](CO2)[C@H](c2ccccc2)[C@]2(C)C(=O)Nc3ccc(Br)cc3C(=O)N12,-6%,5%,3.2µM*,-2%
CCOC(=O)c1ccc(NC(=O)c2cc3cc(C)ccc3n2C)cc1,x,4%,-20%,4%
COc1ccc(C2=CC(c3cccc(C)c3)n3nnnc3N2)cc1 (centres undefined),x,203%,-3%,32µM*
COC(=O)c1sc2cnccc2c1N,-8%,143%,15%,14µM*
CC(C)(C)c1cc(C(=O)NC2CC2)n(Cc2ccc(F)cc2)n1,10%,-3%,u,x
CN(C)CCCn1c(=O)n(Cc2ccco2)c(=O)c2c3c(sc21)CCCCC3,16%,-4%,4.5µM*,x
